PubChem BioAssay AID1159554 (Broad Institute, 2015)
The whole screen tested about 94,000 compounds, of which about 2,100 (2.2%) were called active. Cut-off read from the data, not from the text of the source: active = activity change below about -80%; inconclusive = no clear call, values can overlap the other calls; inactive = above that. This excerpt belongs to a sample that is enriched for actives.

Assay: P. falciparum Dd2 growth inhibitors, primary screen, SYBR Green fluorescence, single dose replicates (AID 1159554)
Details: 72 h, at 10 µM, hits give low values

Activity change, active:
COCC(=O)N1CC2(C1)CN(Cc1ccccc1F)[C@@H](CO)c1[nH]c3cc(OC)ccc3c12 -88.4%
C[C@@H]1CN([C@H](C)CO)C(=O)c2c(c3ccccc3n2C)-c2ccccc2CO[C@H]1CN(C)Cc1ccc(F)cc1 -83.8%
C[C@H](CO)N1C[C@H](C)[C@H](CN(C)Cc2ccc(C(=O)Nc3ccccc3N)cc2)Oc2c(NC(=O)Nc3ccccc3)cccc2C1=O -80.2%
Cc1nc(N2[C@H](CO)[C@H](c3ccccc3)[C@H]2CNCC2CCCCC2)sc1C -96.4%
COc1ccc(S(=O)(=O)N(C)C[C@H]2Oc3c(NC(=O)Nc4cccc5ccccc45)cccc3C(=O)N([C@@H](C)CO)C[C@H]2C)cc1 -88.1%
COc1ccc(S(=O)(=O)N(C)C[C@H]2Oc3c(NC(=O)CCCCCC(=O)Nc4ccccc4N)cccc3C(=O)N([C@H](C)CO)C[C@H]2C)cc1 -89.5%
C[C@@H]1CN([C@@H](C)CO)C(=O)c2cccc(NC(=O)CCCCCC(=O)Nc3ccccc3N)c2O[C@H]1CN(C)C(=O)Nc1cccc2ccccc12 -86.4%
CC(C)(C)[S@](=O)N1Cc2cc(C(=O)N[C@@H]3CCN(Cc4ccccc4)C3)nc(-c3cccc(-c4ccncc4)c3)c2[C@@H]1CCO -81.2%

Activity change, inactive:
CC(C)NC(=O)N[C@H]1CC[C@H](CC(=O)N2CCCCC2)O[C@@H]1CO 36.7%
C[C@H](CO)N1C[C@H](C)[C@@H](CN(C)C(=O)Nc2ccccc2)Oc2c(NC(=O)CCCCCC(=O)Nc3ccccc3N)cccc2C1=O -26.6%
C[C@@H]1CN([C@H](C)CO)S(=O)(=O)c2ccc(/C=C/c3ccccc3)cc2O[C@@H]1CN(C)Cc1ccccc1 -19.9%
C[C@H](CO)N1C[C@H](C)[C@H](CN(C)C(=O)C2CCC2)Oc2ncc(C#CCc3ccccc3)cc2C1=O -34.2%
CC(C)NC(=O)N[C@H]1C=C[C@H](CC(=O)NCCN2CCCC2)O[C@@H]1CO 9.57%
C[C@@H]1CCCCO[C@@H](CN(C)C(=O)Nc2cccc3ccccc23)[C@H](C)CN([C@@H](C)CO)C(=O)c2cc(NS(=O)(=O)c3ccccc3)ccc2O1 -2.21%
O=C(c1ccc(F)cc1)N1CC2(C1)[C@H](c1ccccc1)[C@@H](CO)N2Cc1ccccn1 -24.5%
COc1ccc2c3c([nH]c2c1)[C@@H](CO)N(C(=O)c1ccccc1)CC31CCN(Cc2cccnc2)CC1 -47.6%
CCC(=O)N(C)C[C@H]1Oc2cc(-c3cccc(C#N)c3)ccc2S(=O)(=O)N([C@@H](C)CO)C[C@@H]1C 7.55%
COCCNC(=O)[C@@H]1[C@@H](CO)[C@@H]2Cn3c(ccc(-c4ccccc4F)c3=O)[C@@H]2N1C(=O)C1CC1 7.64%
CCCN(C)C[C@H]1OCCCC[C@H](C)Oc2ccc(NS(=O)(=O)c3ccc(C)cc3)cc2C(=O)N([C@@H](C)CO)C[C@H]1C -65.3%
C[C@H](CO)N1C[C@H](C)[C@@H](CN(C)C(=O)C2CC2)Oc2cc(-c3cccc(C#N)c3)ccc2S1(=O)=O -26.1%
COc1ccccc1NC(=O)N[C@H]1CC[C@H](CCNC(=O)Cc2ccccn2)O[C@@H]1CO -4.42%
CCS(=O)(=O)N1CC2(CN(Cc3cc(F)ccc3F)[C@@H](CO)c3c2c2ccc(OC)cc2n3C)C1 -72.9%
CCCN(C)C[C@@H]1OCCCC[C@@H](C)Oc2ccc(NC(=O)Nc3ccc(C(F)(F)F)cc3)cc2C(=O)N([C@H](C)CO)C[C@H]1C -75.7%
C[C@H]1CN([C@@H](C)CO)C(=O)c2cccc(NC(=O)c3ccc(-c4nccs4)cc3)c2O[C@H]1CN(C)Cc1ccc(C(=O)O)cc1 24%
O=C(Nc1ccccc1F)N1CC(=O)N2[C@@H](CO)[C@H](c3ccc(C#CC4CCCC4)cc3)[C@@H]2C1 -8.5%
CN1C(=O)c2cc(NC(=O)C3CCOCC3)ccc2OC[C@@H]2O[C@@H](CC(=O)NCC3CC3)CC[C@@H]21 6.17%
O=C(c1ccccc1)N1CC(=O)N2[C@@H](CO)[C@H](c3ccc(C#CC4CC4)cc3)[C@@H]2C1 16.5%
C[C@@H]1CN([C@@H](C)CO)C(=O)c2c(c3ccccc3n2C)-c2ccccc2CO[C@@H]1CN(C)S(=O)(=O)c1cccs1 -57.7%
C[C@H]1CCCCO[C@@H](CN(C)C(=O)Nc2cccc3ccccc23)[C@@H](C)CN([C@@H](C)CO)C(=O)c2cc(NS(=O)(=O)c3ccc(Cl)cc3)ccc2O1 -44.1%
COc1ccc2c3c(n(C)c2c1)[C@@H](CO)N(Cc1ccncc1)CC31CN(C(=O)Nc2cccc(F)c2)C1 -46.3%
CO[C@@H]1CN(C)C(=O)c2cc(NC(=O)C3CCOCC3)ccc2OC[C@H](C)N(Cc2cccnc2)C[C@@H]1C 14.9%
CO[C@H]1CN(C)C(=O)c2cc(NC(=O)c3nc4ccccc4s3)ccc2OC[C@H](C)N(Cc2cccnc2)C[C@@H]1C -15.4%
CCC(=O)N1CCC2(CC1)CN(Cc1cc(F)ccc1F)[C@@H](CO)c1c2c2ccc(OC)cc2n1C -73%
C[C@H](CO)N1C[C@H](C)[C@H](CN(C)S(C)(=O)=O)Oc2ncc(C3=CCCC3)cc2C1=O 25.5%
CCNC(=O)C[C@@H]1C=C[C@@H](NC(=O)C2CCOCC2)[C@@H](CO)O1 2.77%
CCS(=O)(=O)N1CCC2(CC1)CN(S(=O)(=O)c1ccc(C)cc1)[C@H](CO)c1[nH]c3cc(OC)ccc3c12 -53.4%
O=C(C[C@@H]1CC[C@@H]2[C@H](COC[C@H](O)CN2S(=O)(=O)c2ccccc2F)O1)NCc1ccccc1F 0.606%
Cc1noc(C)c1S(=O)(=O)Nc1ccc2c(c1)C(=O)N([C@@H](C)CO)C[C@H](C)[C@H](CN(C)Cc1ccc(C(=O)Nc3ccccc3N)cc1)O2 -52.6%
COc1ccc(NC(=O)Nc2ccc3c(c2)[C@H]2C[C@H](CC(=O)NC4CCCC4)O[C@@H](CO)[C@H]2O3)cc1 4.95%
Cc1noc(C)c1S(=O)(=O)Nc1ccc2c(c1)C(=O)N([C@@H](C)CO)C[C@@H](C)[C@H](CN(C)C(=O)Nc1cccc3ccccc13)OCCCC[C@H](C)O2 -39%
C[C@@H](NC(=O)C[C@H]1CC[C@H]2[C@@H](COC[C@@H](O)CN2C(=O)Nc2ccccc2)O1)c1ccccc1 8.13%
